Records with an inconclusive call do not appear. A call without a number means that no potency is given here. Some compounds were tested as several samples or in several runs, with calls that do not always agree. Activity calls are given as the source filed them. Unless noted, calls come from the whole dose curve; as a rule, active = well fitted curve in the direction sought with a large enough effect; inconclusive = small, poorly fitted or top-dose-only effect, or another doubt; inactive = no such curve, though single readings can be large; an effect the other way counts as inactive or inconclusive.
How the values were obtained:
[1] = target: Beta-2 adrenergic receptor (Homo sapiens) (UniProt P07550); assay: qHTS validation assay of beta-arrestin-biased ligands of beta2-adrenergic receptor (AID 485366)
Sequence of Beta-2 adrenergic receptor (Homo sapiens) (P07550 whole entry, looked up): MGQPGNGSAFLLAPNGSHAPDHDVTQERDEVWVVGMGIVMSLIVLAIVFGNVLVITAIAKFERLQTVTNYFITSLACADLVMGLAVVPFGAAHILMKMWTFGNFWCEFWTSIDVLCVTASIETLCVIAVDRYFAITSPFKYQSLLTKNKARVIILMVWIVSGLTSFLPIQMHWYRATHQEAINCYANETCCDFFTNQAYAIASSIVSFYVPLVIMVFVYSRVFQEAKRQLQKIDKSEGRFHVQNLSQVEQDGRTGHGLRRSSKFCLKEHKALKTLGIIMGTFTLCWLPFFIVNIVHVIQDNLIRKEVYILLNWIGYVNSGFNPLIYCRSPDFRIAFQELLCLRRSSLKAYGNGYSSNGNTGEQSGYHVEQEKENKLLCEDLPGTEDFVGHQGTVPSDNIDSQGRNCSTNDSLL
Procedure, shortened: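 Luminescence from a tTA-responsive luciferase, induced when recombinant beta-arrestin is recruited to recombinant beta2-AR, served as the agonism signal. Cells were exposed to compound for 18 hr at 37 degrees C; titrations spanned up to 46 microM.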

[2] = Quantitative high throughput screen for delayed death inhibitors of the malarial parasite plastid, 96 hour incubation (AID 488745); note: nearly all actives have a fitted effect of over 70% in size; note: potency is the fitted concentration of half-maximal effect
Procedure, shortened: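 Infected erythrocytes were added to compound in Albumax-supplemented RPMI 1640 at 0.1% parasitemia and 2% hematocrit (final), incubated 96 h at 37 C under 5% CO2, then luciferase reagent was added and luminescence measured.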

[3] = Quantitative high throughput screen for delayed death inhibitors of the malarial parasite plastid, 48 hour incubation (AID 488752); note: nearly all actives have a fitted effect of over 65% in size; note: potency is the fitted concentration of half-maximal effect
Procedure, shortened: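 Readout is firefly luciferase luminescence from a reporter integrated into the parasite genome, with lower signal taken as inhibited growth. Infected red cells (0.1% parasitemia, 2% hematocrit final) are cultured with compound for one 48 h cycle at 37 C.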

[4] = target: Thioredoxin reductase 1, cytoplasmic (Rattus norvegicus) (UniProt O89049); assay: qHTS Assay for Inhibitors of Mammalian Selenoprotein Thioredoxin Reductase 1 (TrxR1) (AID 488773); details: Potency: inhibition; note: nearly all actives have a fitted effect of over 40% in size; note: potency is the fitted concentration of half-maximal effect
Sequence of Thioredoxin reductase 1, cytoplasmic (Rattus norvegicus) (O89049 whole entry, looked up): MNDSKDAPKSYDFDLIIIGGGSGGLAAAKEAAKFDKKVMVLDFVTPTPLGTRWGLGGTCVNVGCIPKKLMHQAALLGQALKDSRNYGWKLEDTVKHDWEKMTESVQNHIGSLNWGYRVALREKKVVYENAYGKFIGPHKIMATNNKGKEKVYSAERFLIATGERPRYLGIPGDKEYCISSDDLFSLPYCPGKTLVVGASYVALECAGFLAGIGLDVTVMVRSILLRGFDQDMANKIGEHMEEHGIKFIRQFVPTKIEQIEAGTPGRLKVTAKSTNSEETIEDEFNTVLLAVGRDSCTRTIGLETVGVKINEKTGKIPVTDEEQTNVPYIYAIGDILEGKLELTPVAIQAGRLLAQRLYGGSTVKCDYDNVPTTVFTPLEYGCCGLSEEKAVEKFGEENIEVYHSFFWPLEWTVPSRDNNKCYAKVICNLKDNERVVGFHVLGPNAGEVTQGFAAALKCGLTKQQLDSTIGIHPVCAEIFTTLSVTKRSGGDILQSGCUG
Procedure, shortened: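 Steps: enzyme (90 nM) plus NADPH (400 uM final), 5 min at ~22 deg C; compound added, 15 min; selenite (400 uM final) added; fluorescence followed for 8 min. Concentration-response curves derived from the normalized delta values.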

[5] = target: Flap endonuclease 1 (Homo sapiens) (UniProt P39748); assay: qHTS Validation Assay for the Inhibitors of Human Flap endonuclease 1 (FEN1) (AID 488816)
Sequence of Flap endonuclease 1 (Homo sapiens) (P39748 whole entry, looked up): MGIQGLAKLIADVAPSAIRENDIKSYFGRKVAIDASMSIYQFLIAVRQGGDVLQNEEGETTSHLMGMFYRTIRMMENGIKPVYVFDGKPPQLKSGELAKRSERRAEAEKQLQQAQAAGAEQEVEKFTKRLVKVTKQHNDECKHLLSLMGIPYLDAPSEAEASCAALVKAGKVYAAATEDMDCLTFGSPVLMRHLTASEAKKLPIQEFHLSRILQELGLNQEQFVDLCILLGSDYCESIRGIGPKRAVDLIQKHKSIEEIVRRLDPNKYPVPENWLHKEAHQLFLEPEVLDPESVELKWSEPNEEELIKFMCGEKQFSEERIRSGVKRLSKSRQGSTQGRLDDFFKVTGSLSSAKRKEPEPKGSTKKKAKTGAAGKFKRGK
Procedure, shortened: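 FEN1, dispensed as a 10 nM reagent, was preincubated with pin-transferred compounds for 15 min at room temperature before substrate was added (50 nM final). Plates were read at 0 and 15 min, and a four-parameter Hill equation was fitted to the concentration-response data.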

[6] = target: M-phase phosphoprotein 8 (Homo sapiens) (UniProt Q99549); assay: qHTS Validation Assay for Inhibitors for MPP8 Chromodomain Interactions with Methylated Histone Tails (AID 488949); note: nearly all actives have a fitted effect of over 55% in size; note: potency is the fitted concentration of half-maximal effect
Sequence of M-phase phosphoprotein 8 (Homo sapiens) (Q99549 whole entry, looked up): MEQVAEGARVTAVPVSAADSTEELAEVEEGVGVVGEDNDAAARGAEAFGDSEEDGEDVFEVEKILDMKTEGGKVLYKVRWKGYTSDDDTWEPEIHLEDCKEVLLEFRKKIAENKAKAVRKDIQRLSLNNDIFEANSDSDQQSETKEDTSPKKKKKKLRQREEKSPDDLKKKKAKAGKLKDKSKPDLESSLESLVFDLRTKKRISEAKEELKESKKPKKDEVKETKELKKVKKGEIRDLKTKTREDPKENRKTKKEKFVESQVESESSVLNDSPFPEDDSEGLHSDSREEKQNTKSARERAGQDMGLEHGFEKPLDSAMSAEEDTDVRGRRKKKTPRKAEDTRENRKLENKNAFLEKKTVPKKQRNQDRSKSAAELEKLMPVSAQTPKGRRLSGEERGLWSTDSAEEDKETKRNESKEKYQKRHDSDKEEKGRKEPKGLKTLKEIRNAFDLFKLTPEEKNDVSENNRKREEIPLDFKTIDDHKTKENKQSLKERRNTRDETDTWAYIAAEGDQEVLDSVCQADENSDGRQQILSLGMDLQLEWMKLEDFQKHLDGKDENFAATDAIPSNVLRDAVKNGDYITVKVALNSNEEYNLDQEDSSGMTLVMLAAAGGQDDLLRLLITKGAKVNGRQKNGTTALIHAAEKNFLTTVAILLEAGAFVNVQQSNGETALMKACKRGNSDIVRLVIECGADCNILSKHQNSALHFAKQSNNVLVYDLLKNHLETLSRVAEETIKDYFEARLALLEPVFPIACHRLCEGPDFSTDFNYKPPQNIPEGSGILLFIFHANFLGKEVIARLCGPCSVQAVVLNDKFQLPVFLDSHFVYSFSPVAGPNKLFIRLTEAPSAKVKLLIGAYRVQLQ
Procedure, shortened: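 MPP8 (50 nM) was preincubated with biotinylated H3(1-18)K9me3 peptide (50 nM) in PBS pH 7.4, 0.01% Tween-20 for 30 min at room temperature, then with compounds for 30 min; binding was detected by AlphaScreen.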

[7] = target: Chromobox protein homolog 1 (Homo sapiens) (UniProt P83916); assay: qHTS Validation Assay for Inhibitors of HP1-beta Chromodomain Interactions with Methylated Histone Tails (AID 488953); note: nearly all actives have a fitted effect of over 50% in size; note: potency is the fitted concentration of half-maximal effect
Sequence of Chromobox protein homolog 1 (Homo sapiens) (P83916 whole entry, looked up): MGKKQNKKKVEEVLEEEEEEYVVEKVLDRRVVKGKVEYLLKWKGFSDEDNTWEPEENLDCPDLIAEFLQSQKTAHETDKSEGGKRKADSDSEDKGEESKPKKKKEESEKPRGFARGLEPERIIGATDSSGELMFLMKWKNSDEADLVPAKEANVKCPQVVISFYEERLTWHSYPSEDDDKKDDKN
Procedure, shortened: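 50 nM HP1-beta + 50 nM biotin-H3(1-18)K9me3, PBS pH 7.4, 0.01% Tween-20, 30 min RT; compound added, 30 min RT; AlphaScreen beads 10 ug/mL final, 30 min dark; luminescence read.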

[8] = target: Methanococcus maripaludis chaperonin (MmCpn) (UniProt Q6LX38); assay: High-Throughput Screening for Modulators of Cytosolic Chaperonin Activity: MmCpn Primary Screen (AID 488978);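 note: 50 nM MmCpn enzyme hydrolysing 30 µM ATP at 37 °C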
Sequence of Methanococcus maripaludis chaperonin (MmCpn) (Q6LX38 1-543): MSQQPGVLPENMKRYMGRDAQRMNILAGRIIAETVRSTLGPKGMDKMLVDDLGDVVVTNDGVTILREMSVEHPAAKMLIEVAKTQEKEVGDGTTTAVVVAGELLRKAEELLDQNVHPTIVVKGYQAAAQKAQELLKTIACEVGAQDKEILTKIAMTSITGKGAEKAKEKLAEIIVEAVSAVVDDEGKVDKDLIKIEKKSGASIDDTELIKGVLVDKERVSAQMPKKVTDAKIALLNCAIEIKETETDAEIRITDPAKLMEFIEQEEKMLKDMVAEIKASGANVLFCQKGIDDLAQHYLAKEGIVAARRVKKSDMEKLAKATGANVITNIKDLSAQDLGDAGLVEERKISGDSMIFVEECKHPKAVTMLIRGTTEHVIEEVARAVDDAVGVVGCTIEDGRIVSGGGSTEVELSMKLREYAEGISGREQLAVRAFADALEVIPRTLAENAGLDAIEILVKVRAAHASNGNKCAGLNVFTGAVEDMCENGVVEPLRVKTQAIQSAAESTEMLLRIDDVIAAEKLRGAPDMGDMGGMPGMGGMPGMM
Procedure, shortened: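 MmCpn (50 nM final) was preincubated with compound 5 min at RT, then 30 uM ATP (final) was added and the reaction ran 10 min at 37C. ADP produced was detected by Transcreener HTRF (ex 320 nm; em 590/665 nm).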

[9] = target: Transient receptor potential cation channel subfamily V member 1 (Homo sapiens) (UniProt Q8NER1); assay: HTS Assay for Compounds that Act as Enhancers of the Vanilloid Receptor 1 (AID 488979)
Sequence of Transient receptor potential cation channel subfamily V member 1 (Homo sapiens) (Q8NER1 whole entry, looked up): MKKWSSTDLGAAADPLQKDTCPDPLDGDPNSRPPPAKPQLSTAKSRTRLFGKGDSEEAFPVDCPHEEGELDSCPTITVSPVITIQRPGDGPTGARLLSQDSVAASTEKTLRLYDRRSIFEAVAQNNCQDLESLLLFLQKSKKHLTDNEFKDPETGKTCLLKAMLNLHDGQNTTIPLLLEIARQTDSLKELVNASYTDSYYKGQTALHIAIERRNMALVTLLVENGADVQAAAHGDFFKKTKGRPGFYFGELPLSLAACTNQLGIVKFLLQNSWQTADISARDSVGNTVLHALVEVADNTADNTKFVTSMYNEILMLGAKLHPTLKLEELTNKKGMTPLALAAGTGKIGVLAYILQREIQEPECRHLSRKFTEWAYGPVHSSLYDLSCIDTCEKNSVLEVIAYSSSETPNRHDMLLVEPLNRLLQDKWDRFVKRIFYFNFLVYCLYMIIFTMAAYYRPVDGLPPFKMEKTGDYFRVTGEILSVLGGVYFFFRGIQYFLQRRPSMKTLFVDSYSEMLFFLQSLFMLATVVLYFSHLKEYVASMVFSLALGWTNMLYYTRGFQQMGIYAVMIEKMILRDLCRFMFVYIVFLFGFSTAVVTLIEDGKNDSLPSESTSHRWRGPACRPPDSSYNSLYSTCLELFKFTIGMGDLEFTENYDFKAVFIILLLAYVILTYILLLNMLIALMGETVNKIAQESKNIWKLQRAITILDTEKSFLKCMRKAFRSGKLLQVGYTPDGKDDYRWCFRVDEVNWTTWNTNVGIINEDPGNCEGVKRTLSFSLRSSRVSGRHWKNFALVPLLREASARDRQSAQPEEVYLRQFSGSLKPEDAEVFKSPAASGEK
Procedure, shortened: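 TRPV1-expressing cells loaded with Fluo-8 calcium dye; compounds added and calcium influx read kinetically for 3 min (agonist phase), then capsaicin at EC20 added and read 2 min more for enhancement. Fluorescence ex 480/em 520 nm.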

[10] = target: Thyrotropin receptor (Homo sapiens) (UniProt P16473); assay: qHTS Assay for Antagonists of the Thyroid Stimulating Hormone Receptor (AID 488980); note: series mostly up to about 58 µM
Sequence of Thyrotropin receptor (Homo sapiens) (P16473 whole entry, looked up): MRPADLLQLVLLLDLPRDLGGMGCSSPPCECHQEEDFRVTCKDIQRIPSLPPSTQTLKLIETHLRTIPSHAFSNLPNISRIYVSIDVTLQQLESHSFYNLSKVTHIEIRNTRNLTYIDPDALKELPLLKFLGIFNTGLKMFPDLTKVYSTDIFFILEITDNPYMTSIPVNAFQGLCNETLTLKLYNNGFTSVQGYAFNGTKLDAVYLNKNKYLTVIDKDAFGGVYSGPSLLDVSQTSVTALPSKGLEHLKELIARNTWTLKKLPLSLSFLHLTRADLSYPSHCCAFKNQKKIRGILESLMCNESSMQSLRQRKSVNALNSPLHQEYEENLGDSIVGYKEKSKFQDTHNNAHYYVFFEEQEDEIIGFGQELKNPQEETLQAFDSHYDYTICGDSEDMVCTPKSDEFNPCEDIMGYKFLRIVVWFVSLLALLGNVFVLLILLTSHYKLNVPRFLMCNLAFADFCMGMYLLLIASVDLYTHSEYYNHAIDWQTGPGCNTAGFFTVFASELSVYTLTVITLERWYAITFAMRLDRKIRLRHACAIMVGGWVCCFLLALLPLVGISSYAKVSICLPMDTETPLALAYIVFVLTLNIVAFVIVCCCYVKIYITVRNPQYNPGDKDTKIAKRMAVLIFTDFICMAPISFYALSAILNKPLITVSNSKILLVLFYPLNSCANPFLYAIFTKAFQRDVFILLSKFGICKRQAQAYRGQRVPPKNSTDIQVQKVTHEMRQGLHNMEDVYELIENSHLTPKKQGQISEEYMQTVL
Procedure, shortened: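 HEK293 cells transfected with human TSHR, suspended in HEPES-buffered HBSS with 70 uM RO 20-1724, were treated with compounds plus TSH at EC80 (4 nM final). cAMP was measured by competitive HTRF (cryptate anti-cAMP antibody, cAMP-d2 acceptor).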

[11] = target: D(1A) dopamine receptor (Homo sapiens) (UniProt P21728); assay: HTS Assay for Allosteric Agonists of the Human D1 Dopamine Receptor: Primary Screen for Agonists (AID 488981)
Sequence of D(1A) dopamine receptor (Homo sapiens) (P21728 whole entry, looked up): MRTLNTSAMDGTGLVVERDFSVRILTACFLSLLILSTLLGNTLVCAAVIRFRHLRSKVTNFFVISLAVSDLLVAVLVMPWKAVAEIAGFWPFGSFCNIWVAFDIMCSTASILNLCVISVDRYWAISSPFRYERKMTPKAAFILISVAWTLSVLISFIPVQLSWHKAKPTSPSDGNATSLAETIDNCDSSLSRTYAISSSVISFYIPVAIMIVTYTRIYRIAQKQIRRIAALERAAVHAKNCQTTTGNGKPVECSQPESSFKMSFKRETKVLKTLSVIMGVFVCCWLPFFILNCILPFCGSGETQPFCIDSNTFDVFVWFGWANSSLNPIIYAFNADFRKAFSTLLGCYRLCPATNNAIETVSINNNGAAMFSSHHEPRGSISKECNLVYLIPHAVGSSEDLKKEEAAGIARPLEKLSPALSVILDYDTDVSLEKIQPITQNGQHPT
Procedure, shortened: (§1)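 Tetracycline-induced HEK293 T-REx cells force-coupled to calcium signalling were incubated overnight at 30 C and dye-loaded at room temperature. Calcium flux over 180 s after compound addition flagged agonists; a further 180 s read after EC20 dopamine flagged potentiators.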

[12] = target: D(1A) dopamine receptor (Homo sapiens) (UniProt P21728); assay: HTS Assay for Allosteric Agonists of the Human D1 Dopamine Receptor: Primary Screen for Potentiators (AID 488982)
Procedure, shortened: as §1

[13] = target: D(1A) dopamine receptor (Homo sapiens) (UniProt P21728); assay: HTS Assay for Allosteric Agonists of the Human D1 Dopamine Receptor: Primary Screen for Antagonists (AID 488983);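 note: calcium flux response to an EC80 dopamine challenge measured with no-wash dye; nearly all actives have a fitted effect of over 65% in size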
Procedure, shortened: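 Cells are induced with tetracycline and incubated overnight at 30 C, then loaded with calcium dye for 30 to 90 minutes at room temperature. Compound addition is followed by a 180 s read, then an EC80 dopamine addition and another 180 s read.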

[14] = Validation screen for small molecules that induce genotoxicity in human embryonic kidney (HEK293T) cells expressing luciferase-tagged ELG1 (AID 493106); note: potency is the fitted concentration of half-maximal effect
Procedure, shortened: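 Luminescence from an ELG1-luciferase fusion serves as the read-out, rising when genetic stress elevates ELG1 protein. HEK293T reporter cells (2,000 per well) received 23 nL compound, incubated 16 hr at 37 °C, then ONE-Glo for 30 min at room temperature.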

[15] = target: ATPase family AAA domain-containing protein 5 (Homo sapiens) (UniProt Q96QE3); assay: Validation screen for small molecules that inhibit ELG1-dependent DNA repair in human embryonic kidney (HEK293T) cells expressing luciferase-tagged ELG1 (AID 493107);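 note: cells co-treated with the DNA-damaging agent 5-fluorouridine alongside compound; series mostly up to about 46 µM; inhibitors lower the ELG1-luciferase luminescence signal; nearly all actives have a fitted effect of over 70% in size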
Procedure, shortened: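 Luminescence from ONE-Glo, developed 30 min at room temperature, served as read-out of ELG1-luciferase levels. Beforehand, reporter HEK293T cells received 5-fluorouridine plus test compound for 16 hr at 37 °C.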

[16] = target: Thyrotropin-releasing hormone receptor (Homo sapiens) (UniProt P34981); assay: qHTS for Small Molecule Agonists and Allosteric Enhancers of Human TRH Receptor: Validation Screen for Agonists (AID 493127;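 active = calcium activation more than 3 SD above the typical response in the agonist read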;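 note: intracellular calcium rise by fluo-8 fluorescence before TRH EC20 addition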); details: TRH receptor agonist cell assay; at 2 µM; stronger effect = higher value
Procedure, shortened: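 Cells 2000/well, 10% FCS, 18 h 33.5C/5% CO2 → fluo-8 Ca dye, RT 30 min–1.5 h → FDSS baseline 10 × 1 s → compound added → 230 cycles (1 s/cycle) agonist mode. TRH controls.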

[17] = target: Thioredoxin reductase 1, cytoplasmic (Rattus norvegicus) (UniProt O89049); assay: qHTS Assay for Substrates of Mammalian Selenoprotein Thioredoxin Reductase 1 (TrxR1) (AID 488772);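 note: NADPH fluorescence in the first read after selenite addition and not the 8 min delta; series mostly up to about 57 µM; a drop in NADPH fluorescence below the no-compound background marks a TrxR1 substrate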
Procedure, shortened: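 Quantitative HTS in Tris-HCl buffer at pH 7.5 with EDTA and Tween-20, using rat TrxR1, 400 uM NADPH and 400 uM selenite (final). A fall in initial NADPH fluorescence relative to background marked substrate behaviour.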

[18] = target: ATP-dependent 6-phosphofructokinase (Trypanosoma brucei brucei) (UniProt O15648); assay: qHTS Assay to Find Inhibitors of T. brucei phosphofructokinase: hit validation (AID 492961);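 note: luminescence reports ADP formed as PFK phosphorylates fructose-6-phosphate with ATP; series mostly up to about 51 µM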
Procedure, shortened: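 PFK 1.25 nM, F6P 0.5 mM, ATP 0.1 mM, MgCl2 5 mM, 0.1 M TEA pH 8.0, Tween20 0.01%, BSA 0.1%; 45 min RT. ADP-Glo two-step detection, luminescence. qHTS titration; curve fitting with curve-class categorization.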

SMILES	outcome [1]	Potency [2]	Potency [3]	Potency [4]	Potency [5]	Potency [6]	Potency [7]	outcome [8]	outcome [9]	outcome [10]	Potency [11]	Potency [12]	Potency [13]	Potency [14]	Potency [15]	activation [16]	outcome [17]	outcome [18]
N[C@@H](CCCC(=O)O)C(=O)O	inactive	inactive	inactive	inactive	inactive	inactive	inactive	inactive	inactive	inactive	inactive	inactive	inactive	inactive	inactive	0.75% (inactive)		
[Li+]	inactive	inactive	inactive	inactive		inactive	inactive	inactive	inactive	inactive	inactive		inactive	inactive	inactive		inactive	
CCC1(O)CC2CN(CCc3c([nH]c4ccccc34)[C@@](C(=O)OC)(c3cc4c(cc3OC)N(C=O)C3[C@]45CCN4CC=C[C@@](CC)([C@@H](OC(C)=O)[C@]3(O)C(=O)OC)[C@H]45)C2)C1 (stereo partly specified)	inactive	0.117 µM (active)	0.131 µM (active)	inactive	inactive	inactive		inactive		inactive	inactive	inactive	inactive	0.92 µM (active)		0.188% (inactive)	inactive	
C/C(=C\c1ccc(C(=O)O)cc1)c1ccc2c(c1)C(C)(C)CCC2(C)C	inactive	inactive	inactive		inactive	inactive	inactive	inactive	inactive	inactive	inactive	inactive	inactive	inactive	inactive	-6% (inactive)	inactive	
O=C(O)C1=CCNCC1	inactive	inactive	inactive	inactive	inactive	inactive	inactive	inactive	inactive	inactive	inactive		inactive	inactive	inactive	1.25% (inactive)		
NC(C(=O)N[C@@H]1C(=O)N2C(C(=O)O)=C(Cl)CS[C@H]12)c1ccccc1 (stereo partly specified)	inactive	inactive	inactive	inactive	inactive	inactive		inactive	inactive	inactive		inactive	inactive	inactive	inactive		inactive	
CC(=O)[C@H]1CCC2C3CC=C4C[C@@H](OS(=O)(=O)O)CC[C@]4(C)C3CC[C@@]21C (stereo partly specified)	inactive	inactive	inactive	inactive		inactive	inactive	inactive	inactive	inactive	inactive	inactive	inactive	inactive	inactive	-0.125% (inactive)	inactive	
CCCCCCCCCCCCCCCCCCOC[C@H](COP(=O)([O-])OCC[N+](C)(C)C)OC	inactive	inactive	inactive	inactive	inactive	inactive	inactive	inactive	inactive	inactive	inactive	inactive	inactive		inactive	0.938% (inactive)		inactive
c1ccc2nc(C3=NCCN3)ccc2c1	inactive	inactive	inactive	inactive		inactive	inactive	inactive	inactive	inactive	inactive	inactive	inactive	inactive	inactive	0.0625% (inactive)	inactive	
Cc1nc(N=Nc2ccc(C(=O)O)cc2)c(COP(=O)(O)O)c(C=O)c1O	inactive	inactive	inactive		inactive	inactive	50.1 µM (active)	inactive	inactive	inactive	inactive	inactive	inactive	inactive	inactive		inactive	
O=C(O)c1ccccc1Nc1cccc(OCc2ccc3ccccc3n2)c1	inactive	inactive	inactive	inactive	inactive	39.8 µM (active) and inactive		inactive	inactive	inactive	inactive	inactive		inactive	inactive	-5.56% (inactive)	inactive	
O=C(O)Cc1ccc(O)c(O)c1	inactive	inactive	inactive	7.52 µM (active)		inactive		inactive	inactive	inactive	inactive	inactive	inactive	inactive		0.938% (inactive)	inactive	
CNc1cc(NS(=O)(=O)c2ccc(N)cc2)nc(NC)n1	inactive	inactive	inactive	inactive	inactive	inactive		inactive	inactive	inactive		inactive	inactive	inactive		0.25% (inactive)	inactive	
CN1CCCC1CCOC(C)(c1ccccc1)c1ccc(Cl)cc1 (stereo unspecified)	inactive	8.28 µM (active)	10.4 µM (active)	inactive		inactive		inactive		inactive				inactive		1.88% (inactive)	inactive	
COc1ccc(CCN(C)CCc2ccc(OC)c(OC)c2)cc1OC	inactive	inactive	inactive	inactive	inactive	inactive		inactive	inactive	inactive	inactive	inactive	inactive	inactive		-4.19% (inactive)	inactive	
Clc1nccc2c1ccc1ccccc12	inactive	inactive	inactive	inactive	inactive	inactive	inactive	inactive	inactive	inactive	inactive	inactive	inactive	inactive	inactive	-6.94% (inactive)		

Reference: PubChem BioAssay (NCATS)
